Bioassay records: PubChem BioAssay, National Center for Advancing Translational Sciences (NCATS)
LDHA block: qHTS assay for inhibitors of human lactate dehydrogenase. purified LDHA, NADH/diaphorase-resazurin fluorescence; hits give low values. L-lactate dehydrogenase A chain (Homo sapiens), P00338. 480,000 compounds, 0.15% hits. activity change, % (values are at about 110 or 230 µM); in the data active means activity change below about -30%; inconclusive means mostly about -25% to -30%;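 further: plate controls were DMSO wells for no effect and wells without enzyme for full effect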
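Enzyme activity of human lactate dehydrogenase 5 (2 nM; 0.06 mM NADH, 0.2 mM pyruvate, 5 min, RT) is measured via a resazurin/diaphorase fluorescence readout of residual NADH.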
Nrf2 ARE act: qHTS of Nrf2 Activators | AREc32 ARE-luciferase reporter (MCF7-derived line), luminescence, 24 h | Potency, µM (highest dose often 46.1 µM), without a hit: top-dose activation, hits mostly activators | 410,000 compounds, 0.31% hits | AID 624171, 2012; further: potency means the concentration at half of the fitted maximal effect; % of control where 0% means no effect; nearly all actives have a fitted effect of over 65% in size
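Steps: seed AREc32_Fluc cells (1000/well, 5% FBS OPTI-MEM); incubate overnight at 37 deg C; add 23 nL compound; incubate 24 hr; add Steady-Glo; hold 30 min RT; read luminescence.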
12-LOX inh: Primary qHTS assay for inhibitors of human arachidonate 12S-lipoxygenase (ALOX12): Round 2 | purified 12hLO, xylenol orange hydroperoxide absorbance | Potency, µM (top dose mostly 108 µM), without a hit: at the highest dose activity change, negative = inhibition, most hits filed as inhibitors | 580,000 compounds, 1.1% hits; further: potency means the concentration at half of the fitted maximal effect; on the % scale 0 is the no-effect control and ±100 the full control effect
Target sequence (P18054 whole entry, looked up): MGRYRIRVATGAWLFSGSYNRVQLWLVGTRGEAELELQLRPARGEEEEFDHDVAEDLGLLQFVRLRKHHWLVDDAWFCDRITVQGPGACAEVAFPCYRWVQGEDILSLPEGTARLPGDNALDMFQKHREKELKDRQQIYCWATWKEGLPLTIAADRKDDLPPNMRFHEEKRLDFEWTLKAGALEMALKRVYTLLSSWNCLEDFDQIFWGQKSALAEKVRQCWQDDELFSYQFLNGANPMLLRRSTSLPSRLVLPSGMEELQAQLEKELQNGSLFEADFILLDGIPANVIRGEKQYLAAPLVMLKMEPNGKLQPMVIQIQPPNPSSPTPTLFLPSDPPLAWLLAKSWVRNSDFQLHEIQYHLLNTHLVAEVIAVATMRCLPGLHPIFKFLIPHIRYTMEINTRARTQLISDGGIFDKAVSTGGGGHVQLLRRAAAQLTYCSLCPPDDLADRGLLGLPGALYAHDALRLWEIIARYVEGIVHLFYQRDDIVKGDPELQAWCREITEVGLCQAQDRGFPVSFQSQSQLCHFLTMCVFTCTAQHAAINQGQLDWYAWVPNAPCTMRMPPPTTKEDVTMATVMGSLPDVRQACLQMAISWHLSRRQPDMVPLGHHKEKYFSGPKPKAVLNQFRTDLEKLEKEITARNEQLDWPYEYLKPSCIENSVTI
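Purified human 12hLO (150 nM final) in 25 mM Hepes, 0.01% Triton X-100, pH 7.0 was preincubated 15 min at room temperature with compound. Then 40 uM arachidonic acid was added, 30 min. Hydroperoxide was read by Fe-XO absorbance ratio 573/405 nm.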
A549 tox: Nrf2 qHTS screen for inhibitors: counterscreen for cytotoxicity; A549 ARE-Fluc cells, CellTiter-Fluor viability, 18-24 h; AID 504648, 2011; Potency, µM (highest dose often 46 µM), for the others: top-dose activity change, negative = cytotoxicity, usual class: inhibitors; 390,000 compounds, 0.16% hits; further: potency means the concentration at half of the fitted maximal effect; on the % scale 0 is the no-effect control and ±100 the full control effect
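A549 ARE_Fluc cells in 5% FBS OPTI-MEM were exposed to compounds in concentration-response for 18-24 h at 37 deg C. Viability was read by CellTiter-Fluor fluorescence (Ex 405/Em 525) after 30 min, before the luciferase read.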
IDH1 R132H inh: qHTS for Inhibitors of mutant isocitrate dehydrogenase 1 (IDH1): qHTS; 390,000 compounds, 0.093% hits; AID 602179, 2012; Isocitrate dehydrogenase [NADP] cytoplasmic (Homo sapiens), O75874; IDH1-R132H enzyme, NADPH consumption, diaphorase/resazurin fluorescence; Potency, µM (doses to about 76.6 µM), without a hit: at the highest dose activity change, negative = inhibition, usual class: inhibitors; further: potency means the concentration at half of the fitted maximal effect; on the % scale 0 is the no-effect control and ±100 the full control effect; nearly all actives have a fitted effect of over 65% in size
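IDH1-R132H (0.5 ug/mL) preincubated 30 min with compound, then NADPH (0.016 mM) and alpha-KG (2 mM) added; 80 min at RT, pH 7.5. Remaining NADPH coupled via diaphorase/resazurin to fluorescence (540/590 nm); concentration-response curves normalized to no-enzyme control.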
Nrf2 block: Nrf2 qHTS screen for inhibitors; A549 ARE-Fluc reporter, luciferase luminescence, 18-24 h; Potency, µM (series often up to 46 µM), inactives show at the top dose activity change, negative = inhibition, usual class: inhibitors; 360,000 compounds, 2.1% hits; AID 504444, 2011; further: potency means the concentration at half of the fitted maximal effect; on the % scale 0 is the no-effect control and ±100 the full control effect; nearly all actives have a fitted effect of over 60% in size
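Nrf2 function is reported as luminescence of an ARE-controlled luciferase in A549 cells. Compounds were tested at several concentrations, and a CellTiter-Fluor read on the same wells flagged cytotoxicity.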
* = called active by the depositor; [ ] = remark or other dose. This is a sample that favours compounds with a hit; in the whole collection about 2.7% have one here. Unless noted, the call rests on the fitted dose curve; in most records, active means well fitted curve in the direction sought with a large enough effect; inconclusive means small, poorly fitted or top-dose-only effect, or another doubt; inactive means no such curve, though single readings can be large; an effect the other way counts as inactive or inconclusive.

O=C(Nc1ncc2c(n1)-c1ccccc1CC2)c1ccccc1 was read as LDHA block -4.8, Nrf2 ARE act 7.94µM*, 12-LOX inh 25.2%, A549 tox -2.8%, IDH1 R132H inh 1.2% and Nrf2 block 6.0%.
`CCCOc1ncnc2c1[nH]c1ccccc12` gave LDHA block -8.3, Nrf2 ARE act 5.7%, 12-LOX inh 0.0%, A549 tox -11.9%, IDH1 R132H inh 9.6% and Nrf2 block inconclusive.
For Cc1ncsc1CN1C[C@@H](NC(=O)c2cccnc2)C[C@H]1CO the results were 12-LOX inh 14.1µM*.
For COc1ccc(Cl)cc1Nc1ccc2cc(S(=O)(=O)N3CCCCC3)ccc2n1 the results were LDHA block 8.4, Nrf2 ARE act 3.6%, 12-LOX inh 50.1µM*, A549 tox -10.2%, IDH1 R132H inh 10.9% and Nrf2 block -15.9%.
Screening CN(C)c1ccc(CN2CCC3(COc4ccccc4C(=O)N3)C2)cc1 (centres undefined) returned 12-LOX inh 20.2%.
COc1ccc(-n2c(C)nc3c(cnn3-c3ccc(Cl)cc3)c2=O)cc1 was read as LDHA block -0.6, Nrf2 ARE act 0.0%, 12-LOX inh -14.4%, A549 tox -18.6%, IDH1 R132H inh 3.8% and Nrf2 block inconclusive.
Cc1ccc(C)c(/C=C/c2ccc3cccc(O)c3n2)c1 was read as LDHA block inconclusive and 12-LOX inh -14.2%.
For O=C(c1cc([N+](=O)[O-])ccc1Cl)N1CCN(c2ccc([N+](=O)[O-])cc2)CC1 the results were LDHA block -5.3, Nrf2 ARE act 0.6%, 12-LOX inh inconclusive, A549 tox inconclusive, IDH1 R132H inh 0.5% and Nrf2 block 20.6µM*.
For Cc1sc2nc(C3CC3)nc(N3CCN(C(=O)c4ccc(Cl)cc4)CC3)c2c1C the results were LDHA block -1.2, Nrf2 ARE act 4.3%, 12-LOX inh 25.1µM*, A549 tox -1.3%, IDH1 R132H inh -0.6% and Nrf2 block inconclusive.
`Cc1nc2c(OCc3ccccc3)cccn2c1N(C)C(=O)C1CCCCC1` gave LDHA block 1.5, Nrf2 ARE act -0.3%[9.22 µM] and 12-LOX inh 50.1µM*.
`Cc1cc(C)cc(Oc2coc3c(CN(C)C)c(O)ccc3c2=O)c1` gave LDHA block -2.8, Nrf2 ARE act 0.1%, 12-LOX inh 6.31µM*, A549 tox 1.4%, IDH1 R132H inh 0.6% and Nrf2 block 0.2%.
CCn1c(-c2sc(-c3ccccc3)nc2C)n[nH]c1=S was read as LDHA block -8.1, Nrf2 ARE act 29.7%, 12-LOX inh 44.7µM*, A549 tox 0.3%, IDH1 R132H inh 7.8% and Nrf2 block inconclusive.
Screening CC(=O)c1ccccc1OCc1ccc(S(=O)(=O)Cc2ccccc2)cc1 returned LDHA block -4.5, Nrf2 ARE act 2.8%, 12-LOX inh 7.9%, A549 tox -5.3%, IDH1 R132H inh 0.5% and Nrf2 block 20.6µM*.
For CCc1ccc(OCCNC(=S)NC23CC4CC(CC(C4)C2)C3)cc1 the results were LDHA block 1.4 and 12-LOX inh inconclusive.
O=C1c2ccccc2C(=O)c2c1cccc2-n1nnc2ccccc21 was read as LDHA block -4.2, Nrf2 ARE act -0.1%, 12-LOX inh 0.0%, A549 tox 2.0%, IDH1 R132H inh -1.0% and Nrf2 block -4.5%.
COc1ccc2c(c1)c[n+](C)c1c3cc(OC)c(OC)cc3ccc21 was read as LDHA block 1.7, Nrf2 ARE act 0.4% and 12-LOX inh inconclusive.
Screening CCOC(=O)N=Nc1c2ccccc2c2nc3no[nH]c3nc12 returned LDHA block 30.1, Nrf2 ARE act -2.9%, 12-LOX inh 4.3%, A549 tox 0.92µM*, IDH1 R132H inh 2.7% and Nrf2 block 0.651µM*.
`CCn1c2ccccc2c2cc(CN3CCN(Cc4ccccc4F)CC3)ccc21` gave LDHA block -9.9, Nrf2 ARE act 3.8%, 12-LOX inh 28.2µM*, A549 tox -11.4%, IDH1 R132H inh 13.3% and Nrf2 block 19.1%.
For O=S(=O)(NCc1cn2ccsc2n1)c1cccs1 the results were LDHA block -3.3, Nrf2 ARE act 3.9%, 12-LOX inh -9.3%, A549 tox -1.0%, IDH1 R132H inh 9.5% and Nrf2 block inconclusive.
`CNc1ccnc(-c2ccccc2OC)n1` gave 12-LOX inh 15.8µM*.
CCOc1ccc(-n2nnnc2CNC(=O)Nc2ccc(C)c(C)c2)cc1 was read as LDHA block 0.5 and 12-LOX inh -6.0%.
`Cn1cc(CC(=O)NC(C(N)=O)c2ccccc2)c2ccccc21` (centres undefined) gave LDHA block 2.1 and 12-LOX inh 18.8%.
Screening CCOC(=O)C(=O)Nc1ccc(C(=O)OCC)cc1 returned LDHA block 12.8 and 12-LOX inh 4.3%.
`COc1ccccc1Nc1nc(-c2ccc(O)c(C(N)=O)c2)cs1` gave LDHA block 8.3 and 12-LOX inh inconclusive.
Screening COC(=O)C1CN(Cc2ccc(OC)cc2)CCS(=O)(=O)N1Cc1cn(Cc2ccc(C)cc2)nn1 (centres undefined) returned 12-LOX inh -26.5%.
`Cc1ccn(CCC(=O)N2CC(=O)N(C3CCCCC3)CC(OCc3ccccc3)C2)n1` (centres undefined) gave 12-LOX inh 94.9%.
`Cc1ccc(NC(=O)c2ccc(CSc3ccc(Cl)cc3)cc2)cc1C` gave LDHA block 7.6 and 12-LOX inh -6.1%.
Screening Clc1cccc(N/N=C/C(Br)=C/c2ccccc2)c1 returned LDHA block 7.4 and 12-LOX inh 11.2µM*.
